Of roughly 7,900 targets only a part is listed; those with a hit were picked by preference. About 0.6% of all pairs of compound and target were hits.
Experiments:
Assay in all cases: log2 fold change, soluble protein after heating vs DMSO (PISA); higher = thermal stabilisation; K562 cells, 10 uM, 30 min; active = over 0.2 and 3.5 SD of the protein, either way, in both replicates (recomputed)
[1] = compound: COC1=CC=C(C=C1)CN2C=CC3=C2C=C(C=C3)C(=O)NO
Method in brief: (§1)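 K562 cells at 2×10^6 cells/mL were treated for 30 min with 10 μM compound, and aliquots were heated for 3 min over 48°C-58°C before pooling. Extraction used PBS with 0.5% NP-40 at 4°C, and soluble protein was the supernatant after 21,000xg for 90 min, measured by TMTpro 16plex LC-MS/MS with channel sums equalised. Thermal stability values, relative to control samples and from duplicates, are log2 fold changes.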

filanesib = compound: CON(C)C(=O)N1N=C(c2cc(F)ccc2F)S[C@@]1(CCCN)c1ccccc1 [filanesib]
Method in brief: as §1

zotarolimus = compound: CO[C@H]1C[C@@H]2CC[C@@H](C)[C@@](O)(O2)C(=O)C(=O)N2CCCC[C@H]2C(=O)O[C@H]([C@H](C)C[C@@H]2CC[C@H](n3cnnn3)[C@H](OC)C2)CC(=O)[C@H](C)/C=C(\C)[C@@H](O)[C@@H](OC)C(=O)[C@H](C)C[C@H](C)/C=C/C=C/C=C/1C [zotarolimus]
Method in brief: as §1

idasanutlin = compound: COc1cc(C(=O)O)ccc1NC(=O)[C@@H]1N[C@@H](CC(C)(C)C)[C@](C#N)(c2ccc(Cl)cc2F)[C@H]1c1cccc(Cl)c1F [idasanutlin]
Method in brief: as §1

alisertib = compound: COc1cc(Nc2ncc3c(n2)-c2ccc(Cl)cc2C(c2c(F)cccc2OC)=NC3)ccc1C(=O)O [alisertib]
Method in brief: as §1

[2] = compound: COc1cc2nc(-c3cc(F)ccc3O)nc(N[C@@H]3CNC[C@H]3C(C)(C)O)c2cc1OC
Method in brief: as §1

gefitinib = compound: COc1cc2ncnc(Nc3ccc(F)c(Cl)c3)c2cc1OCCCN1CCOCC1 [gefitinib]
Method in brief: as §1

[3] = compound: COc1cccc2cc(-c3nc([C@H]4CC[C@H](C(=O)O)CC4)n4ncnc(N)c34)[nH]c12
Method in brief: as §1

lapatinib = compound: CS(=O)(=O)CCNCc1ccc(-c2ccc3ncnc(Nc4ccc(OCc5cccc(F)c5)c(Cl)c4)c3c2)o1 [lapatinib]
Method in brief: as §1

pictilisib = compound: CS(=O)(=O)N1CCN(Cc2cc3nc(-c4cccc5[nH]ncc45)nc(N4CCOCC4)c3s2)CC1 [pictilisib]
Method in brief: as §1

[4] = compound: CS(=O)(=O)c1ccc(-c2cnc(N)c(C(=O)Nc3ccccc3)n2)cc1
Method in brief: as §1

crizotinib = compound: C[C@@H](Oc1cc(-c2cnn(C3CCNCC3)c2)cnc1N)c1c(Cl)ccc(F)c1Cl [crizotinib]
Method in brief: as §1

[5] = compound: C[C@@H]1COCCN1C2=NC(=NC(=C2)C3(CC3)S(=O)(=O)C)C4=C5C=CNC5=CC=C4
Method in brief: as §1

[6] = compound: C[C@H](C1=CC=C(C=C1)C(=O)NC2=C3C=CNC3=NC=C2)N
Method in brief: as §1

duvelisib = compound: C[C@H](Nc1ncnc2nc[nH]c12)c1cc2cccc(Cl)c2c(=O)n1-c1ccccc1 [duvelisib]
Method in brief: as §1

gandotinib = compound: Cc1cc(Nc2cc(CN3CCOCC3)c3nc(C)c(Cc4ccc(Cl)cc4F)n3n2)n[nH]1 [gandotinib]
Method in brief: as §1

tozasertib = compound: Cc1cc(Nc2cc(N3CCN(C)CC3)nc(Sc3ccc(NC(=O)C4CC4)cc3)n2)n[nH]1 [tozasertib]
Method in brief: as §1

[7] = compound: Cc1cc(SCc2sc(-c3ccc(C(F)(F)F)cc3)nc2C)ccc1OCC(=O)O
Method in brief: as §1

doramapimod = compound: Cc1ccc(-n2nc(C(C)(C)C)cc2NC(=O)Nc2ccc(OCCN3CCOCC3)c3ccccc23)cc1 [doramapimod]
Method in brief: as §1

ispinesib = compound: Cc1ccc(C(=O)N(CCCN)[C@@H](c2nc3cc(Cl)ccc3c(=O)n2Cc2ccccc2)C(C)C)cc1 [ispinesib]
Method in brief: as §1

Measured: log2 fold change

ARGLU1 (UniProt Q9NWB6)
Sequence of UniProt Q9NWB6 (Q9NWB6 whole entry, looked up): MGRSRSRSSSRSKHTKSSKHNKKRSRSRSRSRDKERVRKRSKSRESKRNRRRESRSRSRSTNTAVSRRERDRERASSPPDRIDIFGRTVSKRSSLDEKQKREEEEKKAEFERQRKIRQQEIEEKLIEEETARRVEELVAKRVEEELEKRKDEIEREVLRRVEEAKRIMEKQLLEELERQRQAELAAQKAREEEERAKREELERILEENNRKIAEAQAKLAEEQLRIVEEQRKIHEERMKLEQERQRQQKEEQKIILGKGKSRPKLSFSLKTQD
inactive: [1] 0.066 | filanesib 0.207 | zotarolimus 0.025 | idasanutlin 0.171 | alisertib -0.13 | [2] 0.05 | gefitinib 0.212 | [3] 0.031 | lapatinib 0.062 | pictilisib -0.027 | [4] -0.038 | crizotinib -0.008 | [5] -0.039 | [6] -0.344 | duvelisib -0.011 | gandotinib 0.212 | tozasertib 0.037 | [7] -0.027 | doramapimod 0.047 | ispinesib 0.242

ACSL1 (UniProt P33121)
Sequence of UniProt P33121 (P33121 whole entry, looked up): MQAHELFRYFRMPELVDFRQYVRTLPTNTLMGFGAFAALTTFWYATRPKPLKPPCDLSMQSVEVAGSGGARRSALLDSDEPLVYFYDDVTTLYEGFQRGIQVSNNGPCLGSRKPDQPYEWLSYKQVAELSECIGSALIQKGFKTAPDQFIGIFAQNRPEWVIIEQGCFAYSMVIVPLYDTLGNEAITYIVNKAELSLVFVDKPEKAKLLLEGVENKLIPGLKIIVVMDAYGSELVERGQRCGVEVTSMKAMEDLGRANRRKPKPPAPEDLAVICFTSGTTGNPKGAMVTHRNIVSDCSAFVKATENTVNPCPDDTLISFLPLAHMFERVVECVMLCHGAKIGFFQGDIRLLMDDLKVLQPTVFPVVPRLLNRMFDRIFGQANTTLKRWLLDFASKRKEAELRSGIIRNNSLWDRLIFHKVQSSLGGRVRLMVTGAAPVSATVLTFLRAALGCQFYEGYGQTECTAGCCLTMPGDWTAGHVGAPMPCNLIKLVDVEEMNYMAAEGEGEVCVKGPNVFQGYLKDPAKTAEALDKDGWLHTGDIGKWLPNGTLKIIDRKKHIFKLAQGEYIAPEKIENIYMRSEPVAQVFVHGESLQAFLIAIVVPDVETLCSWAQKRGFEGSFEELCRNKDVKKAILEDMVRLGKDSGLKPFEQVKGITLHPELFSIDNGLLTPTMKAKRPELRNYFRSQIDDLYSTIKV
inactive: [1] -0.014 | filanesib -0.08 | zotarolimus 0.038 | idasanutlin -0.017 | alisertib 0.015 | [2] -0.261 | gefitinib 0.024 | [3] 0.024 | lapatinib 0.017 | pictilisib 0.041 | [4] 0.012 | crizotinib -0.091 | [5] 0.017 | [6] -0.024 | duvelisib 0.056 | gandotinib 0.008 | tozasertib -0.028 | [7] 0 | doramapimod -0.003
active: ispinesib -0.246

ATRN (UniProt O75882)
Sequence of UniProt O75882 (O75882 whole entry, looked up): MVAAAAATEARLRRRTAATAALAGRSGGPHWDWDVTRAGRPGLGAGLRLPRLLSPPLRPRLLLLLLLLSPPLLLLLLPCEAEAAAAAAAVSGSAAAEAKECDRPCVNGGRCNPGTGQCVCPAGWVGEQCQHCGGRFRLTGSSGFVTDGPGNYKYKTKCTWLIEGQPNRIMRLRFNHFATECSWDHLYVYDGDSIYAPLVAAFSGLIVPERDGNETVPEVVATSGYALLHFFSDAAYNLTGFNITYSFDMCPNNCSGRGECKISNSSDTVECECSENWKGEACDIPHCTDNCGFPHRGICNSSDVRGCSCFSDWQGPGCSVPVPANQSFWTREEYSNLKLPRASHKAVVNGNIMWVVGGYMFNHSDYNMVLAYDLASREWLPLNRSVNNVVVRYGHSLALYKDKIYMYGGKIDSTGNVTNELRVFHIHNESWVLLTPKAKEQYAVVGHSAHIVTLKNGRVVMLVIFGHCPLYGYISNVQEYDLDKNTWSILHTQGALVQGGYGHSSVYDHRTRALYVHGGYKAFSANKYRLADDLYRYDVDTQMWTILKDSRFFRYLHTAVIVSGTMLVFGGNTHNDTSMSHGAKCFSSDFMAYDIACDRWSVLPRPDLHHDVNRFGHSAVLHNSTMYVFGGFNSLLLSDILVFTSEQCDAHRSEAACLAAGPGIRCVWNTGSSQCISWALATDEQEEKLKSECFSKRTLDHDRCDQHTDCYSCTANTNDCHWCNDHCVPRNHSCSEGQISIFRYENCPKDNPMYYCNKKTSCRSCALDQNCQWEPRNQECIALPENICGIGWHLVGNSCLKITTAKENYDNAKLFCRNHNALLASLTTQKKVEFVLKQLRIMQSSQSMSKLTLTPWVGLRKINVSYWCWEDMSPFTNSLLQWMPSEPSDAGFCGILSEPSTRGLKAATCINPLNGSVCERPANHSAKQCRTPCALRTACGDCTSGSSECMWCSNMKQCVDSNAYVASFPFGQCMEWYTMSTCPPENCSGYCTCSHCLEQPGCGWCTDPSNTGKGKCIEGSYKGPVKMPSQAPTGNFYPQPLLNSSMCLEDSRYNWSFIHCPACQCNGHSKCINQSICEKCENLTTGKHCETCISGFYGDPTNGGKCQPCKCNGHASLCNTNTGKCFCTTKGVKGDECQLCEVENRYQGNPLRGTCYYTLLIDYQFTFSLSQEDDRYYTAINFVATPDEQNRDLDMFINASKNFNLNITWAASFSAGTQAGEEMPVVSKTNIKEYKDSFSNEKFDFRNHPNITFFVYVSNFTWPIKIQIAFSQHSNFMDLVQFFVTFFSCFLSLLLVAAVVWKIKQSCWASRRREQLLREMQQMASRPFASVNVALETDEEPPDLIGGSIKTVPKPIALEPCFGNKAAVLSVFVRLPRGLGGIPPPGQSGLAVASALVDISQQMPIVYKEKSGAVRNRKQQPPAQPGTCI
inactive: [1] -0.243 | filanesib -0.037 | zotarolimus 0 | idasanutlin -0.032 | alisertib 0.095 | [2] -0.004 | gefitinib 0.108 | [3] 0.111 | lapatinib 0.043 | pictilisib 0.153 | [4] -0.049 | crizotinib 0.01 | [5] 0.116 | [6] 0.087 | duvelisib -0.028 | gandotinib -0.002 | tozasertib -0.003 | [7] 0.071 | doramapimod -0.238

ALDH1B1 (UniProt P30837)
Sequence of UniProt P30837 (P30837 whole entry, looked up): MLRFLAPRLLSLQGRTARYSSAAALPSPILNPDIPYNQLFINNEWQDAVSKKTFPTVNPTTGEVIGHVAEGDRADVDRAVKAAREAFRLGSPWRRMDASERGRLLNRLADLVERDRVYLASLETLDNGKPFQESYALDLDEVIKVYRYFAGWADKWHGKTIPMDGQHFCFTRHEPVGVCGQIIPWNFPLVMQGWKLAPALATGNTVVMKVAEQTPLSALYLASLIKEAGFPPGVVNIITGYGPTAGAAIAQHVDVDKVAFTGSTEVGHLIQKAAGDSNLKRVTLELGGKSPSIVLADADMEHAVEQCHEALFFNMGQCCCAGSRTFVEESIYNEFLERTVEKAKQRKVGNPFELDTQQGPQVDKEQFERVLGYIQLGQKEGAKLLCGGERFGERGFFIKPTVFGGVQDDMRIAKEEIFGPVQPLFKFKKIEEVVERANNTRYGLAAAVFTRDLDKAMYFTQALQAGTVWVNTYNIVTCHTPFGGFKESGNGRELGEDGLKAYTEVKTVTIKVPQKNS
inactive: [1] 0.051 | filanesib -0.1 | zotarolimus 0.029 | idasanutlin -0.122 | alisertib -0.045 | [2] -0.009 | gefitinib 0.091 | [3] 0.075 | lapatinib -0.003 | pictilisib 0.062 | [4] 0.054 | crizotinib -0.067 | [5] 0.12 | [6] -0.068 | duvelisib 0.021 | gandotinib -0.025 | tozasertib -0.011 | [7] 0.008 | doramapimod -0.006 | ispinesib 0.019

ATAD3B (UniProt Q5T9A4)
Sequence of UniProt Q5T9A4 (Q5T9A4 whole entry, looked up): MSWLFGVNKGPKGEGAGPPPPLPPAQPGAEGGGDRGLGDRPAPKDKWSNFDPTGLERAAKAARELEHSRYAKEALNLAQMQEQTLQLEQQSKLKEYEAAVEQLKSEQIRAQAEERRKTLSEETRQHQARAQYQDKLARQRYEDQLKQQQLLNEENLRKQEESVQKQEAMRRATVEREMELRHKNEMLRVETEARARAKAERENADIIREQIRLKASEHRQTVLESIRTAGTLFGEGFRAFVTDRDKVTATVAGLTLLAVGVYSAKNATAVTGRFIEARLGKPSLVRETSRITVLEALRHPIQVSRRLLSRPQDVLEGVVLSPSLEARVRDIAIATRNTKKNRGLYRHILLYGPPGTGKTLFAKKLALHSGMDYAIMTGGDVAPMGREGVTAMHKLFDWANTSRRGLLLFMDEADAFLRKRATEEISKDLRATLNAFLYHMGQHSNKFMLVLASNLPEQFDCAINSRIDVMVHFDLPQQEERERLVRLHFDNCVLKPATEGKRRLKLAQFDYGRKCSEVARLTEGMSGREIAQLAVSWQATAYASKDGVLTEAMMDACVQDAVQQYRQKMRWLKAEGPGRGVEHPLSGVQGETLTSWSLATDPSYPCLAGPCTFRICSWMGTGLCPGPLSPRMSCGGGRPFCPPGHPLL
active: ispinesib -0.544
inactive: [1] -0.035 | filanesib 0.089 | zotarolimus -0.064 | idasanutlin 0.081 | alisertib 0.193 | [2] -0.138 | gefitinib -0.134 | [3] -0.136 | lapatinib -0.047 | pictilisib -0.161 | [4] 0.009 | crizotinib -0.171 | [5] -0.112 | [6] 0.191 | duvelisib -0.05 | gandotinib 0.033 | tozasertib 0.034 | [7] 0.105 | doramapimod 0.137

ATP13A3 (UniProt Q9H7F0)
Sequence of UniProt Q9H7F0 (Q9H7F0 whole entry, looked up): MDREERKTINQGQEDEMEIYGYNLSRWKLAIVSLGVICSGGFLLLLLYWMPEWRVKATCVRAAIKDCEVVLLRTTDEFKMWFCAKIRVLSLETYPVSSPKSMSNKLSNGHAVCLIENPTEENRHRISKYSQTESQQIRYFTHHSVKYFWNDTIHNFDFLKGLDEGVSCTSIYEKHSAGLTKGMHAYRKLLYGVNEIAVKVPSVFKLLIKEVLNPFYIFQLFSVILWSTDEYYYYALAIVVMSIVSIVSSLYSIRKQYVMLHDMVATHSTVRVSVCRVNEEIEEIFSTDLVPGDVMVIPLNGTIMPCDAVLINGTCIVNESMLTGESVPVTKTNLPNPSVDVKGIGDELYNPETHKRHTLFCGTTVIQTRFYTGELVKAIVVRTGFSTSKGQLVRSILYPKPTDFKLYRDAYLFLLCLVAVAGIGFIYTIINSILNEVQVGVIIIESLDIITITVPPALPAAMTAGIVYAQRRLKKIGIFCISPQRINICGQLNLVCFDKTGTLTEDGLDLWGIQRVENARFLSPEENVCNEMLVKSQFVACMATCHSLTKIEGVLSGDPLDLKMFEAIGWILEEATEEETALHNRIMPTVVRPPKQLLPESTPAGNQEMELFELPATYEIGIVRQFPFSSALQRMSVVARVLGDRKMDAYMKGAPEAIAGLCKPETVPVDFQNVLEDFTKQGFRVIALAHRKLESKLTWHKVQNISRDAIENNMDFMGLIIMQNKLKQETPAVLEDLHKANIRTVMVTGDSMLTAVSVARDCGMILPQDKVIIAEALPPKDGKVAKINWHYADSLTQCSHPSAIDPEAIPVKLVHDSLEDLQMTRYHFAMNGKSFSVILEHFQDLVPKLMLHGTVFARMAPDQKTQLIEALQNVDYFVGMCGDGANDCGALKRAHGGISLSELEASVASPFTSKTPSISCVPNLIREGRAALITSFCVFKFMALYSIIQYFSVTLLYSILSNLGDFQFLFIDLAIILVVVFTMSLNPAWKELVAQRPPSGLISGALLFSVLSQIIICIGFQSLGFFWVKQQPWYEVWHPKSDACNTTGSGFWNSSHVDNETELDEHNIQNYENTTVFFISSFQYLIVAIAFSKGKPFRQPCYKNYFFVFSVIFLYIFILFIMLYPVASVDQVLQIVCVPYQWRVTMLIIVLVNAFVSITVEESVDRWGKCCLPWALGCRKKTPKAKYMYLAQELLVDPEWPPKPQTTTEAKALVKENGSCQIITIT
inactive: [1] -0.034 | filanesib 0.054 | zotarolimus -0.158 | idasanutlin -0.027 | alisertib -0.098 | [2] -0.078 | gefitinib -0.02 | [3] -0.038 | lapatinib 0.005 | pictilisib 0.104 | [4] 0.076 | crizotinib -0.251 | [5] -0.037 | [6] 0.056 | duvelisib 0.09 | gandotinib 0 | tozasertib -0.118 | [7] -0.043 | doramapimod 0.045 | ispinesib -0.251

ATP1A1 (UniProt P05023)
inactive: [1] 0.09 | filanesib 0.013 | zotarolimus 0.002 | idasanutlin 0.004 | alisertib -0.092 | [2] 0.032 | gefitinib 0.03 | [3] 0.054 | lapatinib -0.019 | pictilisib -0.023 | [4] 0.032 | crizotinib 0.165 | [5] 0.028 | [6] -0.117 | duvelisib 0.029 | gandotinib -0.049 | tozasertib -0.061 | [7] -0.035 | doramapimod -0.047 | ispinesib 0.106

AFDN isoform 5 (UniProt P55196)
inactive: [1] 0.131 | filanesib 0.014 | zotarolimus 0.013 | idasanutlin -0.06 | alisertib 0 | [2] 0.034 | gefitinib -0.017 | [3] -0.009 | lapatinib -0.026 | pictilisib -0.009 | [4] 0.027 | crizotinib -0.154 | [5] 0.04 | [6] -0.094 | duvelisib -0.016 | gandotinib -0.159 | tozasertib -0.029 | [7] 0.063 | doramapimod 0.009 | ispinesib -0.002

— the supplement of paper PMC10849652
